± gives the standard deviation.
test system: OVCAR-3-derived ovarian cancer stem-like cells (spheroids); test: cell growth relative to untreated control; higher = more growth (less inhibition); settings: 2.29 µM; 96 h
Procedure, shortened: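 OVCAR-3 spheroid-derived stem-like cells were trypsin-dissociated, seeded at 50,000 cells/mL in stem cell medium in ultra-low attachment 96-well plates and preincubated 24 h. Compounds were then added at 2.29 uM for 96 h at 37°C, 5% CO2, in 4 replicate wells. Viability was read as TOX8 resazurin fluorescence (ex 560/em 590 nm) after 4 h. Percent growth was calculated relative to untreated wells after blank subtraction and Grubbs outlier removal.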

Structure (SMILES)	cell growth [%]
COc1ccc(-c2cc(=O)c3c(OC)c(OC)c(OC)cc3o2)cc1	120 ± 31
CC(=O)OC1C(O)C(C)OC(OC2C(OC(=O)C3CCC4C(C3)OC3(CC(OC(=O)/C=C/c5ccccc5)C(C)CO3)C43CO3)OC(C)C(O)C2OC(C)=O)C1O (configuration not stated)	5.3 ± 3.2
COC(=O)C1C(O)C(C)C(O)C(C)/C=C\C=C(C)C(=O)Nc2c(C)c(OC(C)=O)c3c(c2O)C(=O)C(C)=C2OCOC(=C23)C(C)=CC(C)(O)C(O)C(C)C1O (configuration not stated)	84.9 ± 18
NCCCNCCSP(=O)(O)O	99.4 ± 12
Cn1c(=O)[nH]c2nncnc2c1=O	92.3 ± 13
C[C@@H]1CC[C@@]2(OC1)O[C@H]1CC3[C@@H]4CC=C5C[C@@H](O[C@@H]6O[C@H](CO)[C@@H](O[C@@H]7O[C@@H](C)[C@H](O[C@@H]8O[C@@H](C)[C@H](O)[C@@H](O)[C@@H]8O)[C@@H](O)[C@H]7O)[C@H](O)[C@H]6O[C@@H]6O[C@@H](C)C(O)[C@@H](O)[C@H]6O)CC[C@]5(C)[C@H]4CC[C@]3(C)[C@H]1[C@@H]2C (some centres not stated)	8.03 ± 3.1
NP(=O)(Oc1c2occc2cc2ccc(=O)oc12)N(CCCl)CCCl (configuration not stated)	72.2 ± 18
Cc1cc2c(C(C)C)c(O)c(O)c(C=O)c2c(O)c1-c1c(C)cc2c(C(C)C)c(O)c(O)c(C=O)c2c1O	86 ± 61
C=C1C(=O)O[C@@H]2C[C@@H](C)[C@@H]3C=CC(=O)[C@@]3(C)[C@@H](O)[C@H]12	14.5 ± 2.5
CC1OC(O[C@@H]2C=C3CC[C@@H]4[C@H](CC[C@]5(C)[C@@H](c6ccc(=O)oc6)CC[C@]45O)[C@@]3(C)CC2)C(O)C(O)C1O (some centres not stated)	24.5 ± 6.9
C=C1C(C)C2C(Cc3ccccc3)NC(=O)C23C(OC(C)=O)/C=C/C(C)(O)CC(C)C/C=C/C3C1O (configuration not stated)	90.3 ± 20
C[N+](C)(C)CC1CCCC1=O (configuration not stated)	95.5 ± 20
CC[PH+](CC)CC.[Cl][Au]	103 ± 27
O=[N+]([O-])[O-].O=[N+]([O-])[O-].O=[N+]([O-])[O-].[Ga+3]	120 ± 11
C/C1=C\[C@H](C)C[C@H](C)OC(=O)CC(c2ccc(O)cc2)NC(=O)[C@@H](Cc2c(Br)[nH]c3ccccc23)N(C)C(=O)[C@H](C)NC(=O)[C@@H](C)C1 (some centres not stated)	25 ± 5.7
Cc1cc(N(CCCl)CCCl)ccc1/C=N/NC(=O)Cc1cc(=O)oc2cc(O)ccc12	113 ± 53

Structure (SMILES)	cell growth [%]
COc1cccc2c1cc([N+](=O)[O-])c1c(C(=O)O)cc3c(c12)OCO3	95.5 ± 14
CCC(=O)OC1CCn2c1nc1c2C(=O)C(C)=C(N2CC2)C1=O (configuration not stated)	130 ± 34
Cc1cc(N(CCOS(C)(=O)=O)CCOS(C)(=O)=O)ccc1C=Nc1ccc(-c2csc(-c3ccccc3)n2)c(Cl)c1	97.7 ± 47
C1COCCN1.S=C(S)N1CCOCC1	63.4 ± 11
CC(=O)[O][Pb]([O]C(C)=O)([c]1ccccc1)[c]1ccccc1	80.2 ± 14
O=C1OC(c2ccccc2)=N/C1=C\c1ccc(N(CCCl)CCCl)cc1	64.5 ± 12
COc1cc2c(c(OC)c1OC)-c1ccc(OC)c(=O)cc1[C@@H](NC(C)=O)CC2	47.9 ± 11
CC1=C2C(=CC(C)(C)[C@@H]2O)C(=O)[C@](C)(O)C12CC2	20.3 ± 2.4
O=C([CH-]C(=O)C(F)(F)F)c1ccccc1.O=C([CH-]C(=O)C(F)(F)F)c1ccccc1.O=C([CH-]C(=O)C(F)(F)F)c1ccccc1.O=C([CH-]C(=O)C(F)(F)F)c1ccccc1.[Eu+3].c1ccncc1	104 ± 18
N#Cc1cn([C@@H]2O[C@H](CO)[C@@H](O)[C@H]2O)c2ncnc(N)c12	8.9 ± 3.4
CC[C@@]12CCCN3CC[C@]4(c5cccc(OC)c5N(C(C)=O)[C@@H]4CC1)[C@H]32	144 ± 29
C[Si](C)(CN)CN.[Cl][Pt][Cl]	137 ± 53
CCCNC1=C(C)C(=O)C2=C(C1=O)[C@H](COC(N)=O)[C@]1(OC)[C@@H]3N[C@@H]3CN21	60.4 ± 24
CC1=C(N2CC2)C(=O)C(CO)=C(N2CC2)C1=O	9 ± 3.5
C[C@@H]1CCOC(=O)/C=C/C=C\C(=O)O[C@@H]2C[C@H]3O[C@@H]4[C@@H]5O[C@]5(C)[C@H](O)C[C@]4(COC(=O)[C@H]1O)[C@]2(C)[C@@]31CO1	13.4 ± 5.4
CC(/C=N/N=C(N)N)=N\N=C(N)N	70.6 ± 16
